We go through 34 molecules from PubChem BioAssay (EPA / NIEHS).

Molecules are shown by their SMILES. The source made the active and inactive calls. Rule for the calls: active = hit-call score of the fitted dose curve at least 0.9, where 1 is the maximum; inactive = score below 0.9.

Chain of Transcription factor E2F1 (Homo sapiens) (Q01094 whole entry, looked up): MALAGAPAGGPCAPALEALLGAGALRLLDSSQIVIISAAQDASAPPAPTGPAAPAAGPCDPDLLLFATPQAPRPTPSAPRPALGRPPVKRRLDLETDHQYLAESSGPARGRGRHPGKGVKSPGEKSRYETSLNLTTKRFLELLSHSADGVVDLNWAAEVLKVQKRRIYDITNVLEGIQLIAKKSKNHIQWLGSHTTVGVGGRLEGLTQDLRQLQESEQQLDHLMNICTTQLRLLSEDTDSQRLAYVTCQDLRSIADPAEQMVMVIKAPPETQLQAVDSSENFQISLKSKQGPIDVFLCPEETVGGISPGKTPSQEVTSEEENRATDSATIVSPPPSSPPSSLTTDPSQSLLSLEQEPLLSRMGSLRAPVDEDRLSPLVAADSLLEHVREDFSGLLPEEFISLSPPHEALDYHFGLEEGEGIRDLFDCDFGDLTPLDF

The assay has as its target Transcription factor E2F1 (Homo sapiens) (UniProt Q01094). Nature of the assay: ATG_E2F_CIS: Attagene CIS-FACTORIAL HepG2 Assay for human E2F Transcription Factor 1 (AID 2282935). The conditions noted are these: HepG2 Attagene cis-reporter, E2F reporter RNA transcripts; actives raise or lower the signal. Put shortly: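 Cis-element reporter mRNA induction in transiently transfected HepG2, 24 h exposure. Activity fitted in both directions relative to DMSO negative control.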
As to `CC/C=C\CCOC(C)OCC` (centres undefined), the result was inactive.
Under `CCCCCCCCCCCCCCCCCC(=O)OCCCCCCCCCCCCCC(C)C` stands “inactive”.
Take `CC(=N[Si](C)(C)C)O[Si](C)(C)C`: the molecule was classed as inactive.
As for `c1ccc(Cc2ccccc2)cc1`, the molecule was called inactive.
With `Cc1cc(N)n(-c2ccccc2)n1` the entry was “inactive”; with `c1ccc(OCCOc2ccccc2)cc1`, “inactive”.
As for `OCCCO`, the molecule was classed as inactive.
Under `CCCCCC#CC(=O)OC` stands “inactive”; under `O=[N+]([O-])c1cc(N(CCO)CCO)ccc1NCCO`, “inactive”.
With `C=C(C)C(=O)OCCC[Si](OC)(OC)OC` the entry was “inactive”; with `c1ccc2scnc2c1`, “inactive”; with `CC12CCC(C1)C(C)(C)C2O` (centres undefined), “inactive”.
Under `COc1ccc(OC)cc1` stands “inactive”; under `CCCCCCOC(C)=O`, “inactive”; under `CC(CO)c1ccccc1` (centres undefined), “inactive”.
With `CCCCCCCCCCCCOC(C)=O`, the call was inactive.
Take `CCCCC(CC)COCCO` (centres undefined): the molecule was called inactive.
Under `CC(C)CCOC(=O)CC(C)C` stands “inactive”; under `CCOC(=O)CCCCCCCCC(=O)OCC`, “inactive”.
With `CCCCCC(=O)O[C@]1(C(C)=O)CC[C@H]2[C@@H]3CCC4=CC(=O)CC[C@]4(C)[C@H]3CC[C@@]21C` the entry was “inactive”.
For the molecule `CN(C)c1ccc(C=O)cc1`, the molecule was classed as inactive.
Under `CCOCC(C)O` (centres undefined) stands “inactive”; under `COc1cc(OC)c2ccc(=O)oc2c1`, “inactive”.
In the case of `[Cl][Dy]([Cl])[Cl]`, the molecule was called inactive.
Regarding `O=C(O)CS`, the outcome was inactive.
With `CCC(CC)CO` the entry was “inactive”.
Consider `CCCCCc1cccc(=O)o1`, for which the result was inactive.
With `Cc1ccccc1S` the entry was “inactive”.
Under `CCc1cccc(O)c1` stands “inactive”; under `CCC(C)(CCCC(C)C)OC(C)=O` (centres undefined), “inactive”; under `CCC=C(C)C=O`, “inactive”.
With `NC(=O)c1c(Cl)cccc1Cl`, the call was inactive.
For `CC(O)CNCC(C)O` (centres undefined), the outcome was inactive.
In the case of `CC(C)Cc1ccc(C(C)C(=O)O)cc1` (centres undefined), the call was inactive.
